# In the supplement of paper PMC6607015:
# Structures can show the parent of a compound that is named as a salt.
# What was measured:
# Details in all cases: compound concentration in added solution (µM; 5 µl added to 20 µl cells): 10; 18 h
# [1] = tested on: A431; assay: LBPA endosome anti-LBPA integrated intensity (sum per cell), Z-score; higher = more LBPA staining
# Method in brief: (§1)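 In duplicate 384-well imaging plates, 3,500 HeLa MZ or A431 cells in 20 µl per well were seeded onto 5 µl of 10 µM compound solution. The cells were incubated for 18 h, fixed in 4% PFA and stained with 6C4 anti-LBPA antibody, filipin, propidium iodide and CellTracker green before four 20× images were acquired per well. Values are AcuityXpress-normalised Z-scores of per-cell integrated LBPA or filipin intensity, obtained by MetaXpress segmentation over the whole cell or in LBPA endosomes.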
# [2] = tested on: HeLa MZ; assay: as above
# Method in brief: as §1
# [3] = tested on: A431; assay: whole-cell filipin (free cholesterol) integrated intensity, Z-score; higher = more cholesterol staining
# Method in brief: as §1
# [4] = tested on: HeLa MZ; assay: as above
# Method in brief: as §1
# [5] = tested on: A431; assay: filipin (cholesterol) integrated intensity within LBPA endosomes, Z-score; higher = more cholesterol in LBPA endosomes
# Method in brief: as §1
# [6] = tested on: HeLa MZ; assay: as above
# Method in brief: as §1
Compound,LBPA endosome anti-LBPA integrated intensity (z-score) [1],LBPA endosome anti-LBPA integrated intensity (z-score) [2],whole-cell filipin (z-score) [3],whole-cell filipin (z-score) [4],filipin (z-score) [5],filipin (z-score) [6]
CCOC(=O)C1=C(C)NC(C)=C(C(=O)OCC)C1c1ccccc1/C=C/C(=O)OC(C)(C)C [Lacidipine],0.359,1.4,0.71,1.28,0.446,0.927
NS(=O)(=O)c1cc(C2(O)NC(=O)c3ccccc32)ccc1Cl (configuration not stated) [Chlorthalidone],-0.286,-0.349,-0.587,-0.924,-0.516,-0.608
CC[C@H](C)C(=O)O[C@H]1CCC=C2C=C[C@H](C)[C@H](CC[C@@H]3C[C@@H](O)CC(=O)O3)[C@H]21 [Mevastatin],-1.03,-2.17,-1,-0.345,-0.746,-0.0775
CC(=O)NS(=O)(=O)c1ccc(N)cc1 [Sulfacetamide sodic hydrate],-0.453,-0.433,-0.701,-0.53,-0.475,-0.628
OC(c1cc(C(F)(F)F)nc2c(C(F)(F)F)cccc12)C1CCCCN1 (configuration not stated) [Mefloquine hydrochloride],2,-0.429,0.872,-0.477,1.56,1.56
Oc1ccc(OCc2ccccc2)cc1 [Monobenzone],-0.343,2.16,2.23,2.56,-0.548,-0.736
Nc1ccc(S(=O)(=O)Nc2ccccn2)cc1 [Sulfapyridine],-0.468,-0.131,-0.33,-0.348,-0.499,-0.602
CN(C)CCC(c1ccc(Cl)cc1)c1ccccn1 (configuration not stated) [Chlorpheniramine maleate],-0.653,0.363,-0.45,-0.192,-0.443,0.105
C[N+]1(C)CCC(=C(c2ccccc2)c2ccccc2)CC1 [Diphemanil methylsulfate],-0.603,-1.21,-0.868,-0.964,-0.428,-0.688
C#C[C@]1(O)CC[C@H]2[C@@H]3CCC4=C(CCC(=O)C4)[C@H]3CC[C@@]21C [Norethynodrel],-0.487,-0.658,-0.784,-0.871,-0.48,-0.512
CN(C(=O)C(Cl)Cl)c1ccc(OC(=O)c2ccco2)cc1 [Diloxanide furoate],-0.565,-0.529,-0.629,-0.7,-0.498,-0.517
CC(=O)[C@H]1CC[C@H]2[C@@H]3C=CC4=CC(=O)CC[C@@]4(C)[C@@H]3CC[C@]12C [Dydrogesterone],1.19,1.12,0.649,0.0624,0.655,-0.0901
CCOc1nc2cccc(C(=O)O)c2n1Cc1ccc(-c2ccccc2-c2nnn[nH]2)cc1 [Candesartan],-0.346,0.346,0.0521,0.386,-0.389,-0.218
CC1CCc2cc(F)cc3c(=O)c(C(=O)O)cn1c23 (configuration not stated) [Flumequine],-0.63,-0.763,-0.836,-0.225,-0.543,-0.72
C[C@@H]1C[C@H]2[C@@H]3C[C@H](F)C4=CC(=O)C=C[C@]4(C)[C@@]3(F)[C@@H](O)C[C@]2(C)[C@@]1(O)C(=O)CO [Flumethasone],-0.341,-0.862,-0.0225,0.117,-0.194,-0.317
CN(C)CCC=C1c2ccccc2COc2ccccc21 [Doxepin hydrochloride],1.38,1.22,1.29,-0.0249,1.62,1.18
CN[C@@H]1[C@H](O[C@H]2[C@H](O[C@H]3[C@H](O)[C@@H](O)[C@H](NC(=N)N)[C@@H](O)[C@@H]3NC(=N)N)O[C@@H](C)[C@]2(O)CO)O[C@@H](CO)[C@H](O)[C@H]1O [Dihydrostreptomycin sulfate],-0.602,-1.07,-1,-0.938,-0.56,-0.704
NS(=O)(=O)c1cc2c(cc1C(F)(F)F)NC(Cc1ccccc1)NS2(=O)=O (configuration not stated) [Bendroflumethiazide],-0.595,-0.755,-0.332,-0.0234,-0.529,-0.486
Cc1c(NC(=O)c2cccnc2)c(=O)n(-c2ccccc2)n1C [Nifenazone],-0.531,-0.887,-0.738,-0.647,-0.626,-0.754
CN1CC2c3ccccc3Oc3ccc(Cl)cc3C2C1 (configuration not stated) [Asenapine maleate],2.13,2,0.865,-0.413,1.3,0.927
CC(=O)O[C@]1(C(C)=O)CC[C@H]2[C@@H]3C=C(C)C4=CC(=O)CC[C@@H]4[C@H]3CC[C@@]21C [Nomegestrol acetate],0.292,0.691,1.29,1.28,0.654,0.778
CCOc1ccc2c(c1)C(C)=CC(C)(C)N2 [Ethoxyquin],-0.421,0.201,-0.319,-0.546,-0.467,-0.418
